# A number with no mark means an inactive call. Inconclusive results are not listed. Where a call stands in place of a potency, no number is given. Active and inactive are the calls of the source. Unless noted, calls come from the whole dose curve; as a rule, active = well fitted curve in either direction with a large enough effect (not every such curve was filed as active); inconclusive = small, poorly fitted or top-dose-only effect, or another doubt; inactive = flat fitted curve, though single readings scatter.
# What was measured:
# [1] = AP1 Signaling Pathway (AID 357);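 note: ME-180 reporter cells stimulated with EGF at its EC50 level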
# Method in brief: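 Cells are seeded overnight, exposed to compound titrations and an EC50 level of EGF for 5 hours at 37 °C, then loaded with CCF4 dye for 2.5 hours. Beta-lactamase activity under the AP-1 element is read as a blue/green ratio.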
# [2] = NFAT Signaling Pathway (AID 444);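 note: carbachol stimulus at about its EC50 of 1 µM final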
# Method in brief: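 Read-out: CCF4 FRET ratio (460 nm/530 nm) after 1 h RT dye loading, used for %activity and AC50 from titration series. Cells: Jurkat NFAT-β-lactamase/M1 line, treated with compound plus 1 uM carbachol for 5 h, 37 °C.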
# [3] = Stat Signaling Pathway (AID 446);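 note: ME-180 cervical cancer cells given 40 pM IL-6 alongside compound; SIE-controlled beta-lactamase reporter measured as 460/530 nm FRET emission ratio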
# Method in brief: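 Overnight-plated ME-180 cells bearing a STAT Inducible Element beta-lactamase reporter; 5 h co-exposure to compound and 40 pM IL-6; values normalized to 300 pM IL-6 and 125 nM JAK inhibitor controls.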
# [4] = biological target: Mitogen-activated protein kinase 10 (Mus musculus) (UniProt Q61831); experiment: JNK3 AlphaScreen Assay (AID 530);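 note: kinase came from lysate of stimulated human HepG2 cells; signal reports phosphorylation of biotinylated GST-cJun 1-79 at Ser73 with 10 µM ATP; series mostly up to about 57 µM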
# Method in brief: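 Kinase buffer: 20 mM Tris-HCl pH 7.6, 10 mM MgCl2, 1 mM DTT, 0.1 mM Na3VO4, 0.01% Tween-20; ATP 10 uM. Substrate biotin-GST-cJun(1-79), enzyme from activated HepG2 lysates. Detection by Ser73 phospho-antibody AlphaScreen.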
# [5] = biological target: 3',5'-cyclic-AMP phosphodiesterase 4B (Homo sapiens) (UniProt Q07343); experiment: qHTS Assay for Inhibitors of PDE-IV (AID 607; active = well fitted activation curve with a large enough effect in the main read-out, with a control signal flat, not every such curve was filed as active)
# Chain of 3',5'-cyclic-AMP phosphodiesterase 4B (Homo sapiens) (Q07343 whole entry, looked up): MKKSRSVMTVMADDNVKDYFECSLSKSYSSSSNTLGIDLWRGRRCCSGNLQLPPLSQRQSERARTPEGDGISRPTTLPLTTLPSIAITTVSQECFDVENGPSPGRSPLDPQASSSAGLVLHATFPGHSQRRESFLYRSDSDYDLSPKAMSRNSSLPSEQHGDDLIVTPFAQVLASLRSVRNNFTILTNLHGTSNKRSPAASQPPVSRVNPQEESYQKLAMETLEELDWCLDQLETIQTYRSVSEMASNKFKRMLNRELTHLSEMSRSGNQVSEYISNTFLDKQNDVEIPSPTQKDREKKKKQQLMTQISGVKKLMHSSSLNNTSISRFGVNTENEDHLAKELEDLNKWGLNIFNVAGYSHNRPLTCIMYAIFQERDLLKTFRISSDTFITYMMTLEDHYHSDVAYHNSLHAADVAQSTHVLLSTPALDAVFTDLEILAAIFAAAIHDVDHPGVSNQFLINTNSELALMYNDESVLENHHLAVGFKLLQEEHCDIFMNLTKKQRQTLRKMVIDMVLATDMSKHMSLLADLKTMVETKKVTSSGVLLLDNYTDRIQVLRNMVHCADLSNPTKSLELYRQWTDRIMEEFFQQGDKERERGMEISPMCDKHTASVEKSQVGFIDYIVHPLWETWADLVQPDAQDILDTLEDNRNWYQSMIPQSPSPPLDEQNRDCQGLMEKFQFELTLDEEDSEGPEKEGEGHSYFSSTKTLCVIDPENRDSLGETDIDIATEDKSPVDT
# Method in brief: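 Live HEK293 cells with a modified cyclic nucleotide-gated (CNG) channel report intracellular cAMP via membrane-potential dye fluorescence (ex 535/em 590 nm). Endogenous PDE-IV was targeted. Compounds were tested at up to 22.9 uM final; RO 20-1724 100 uM served as control.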
# [6] = biological target: Lysosomal acid glucosylceramidase (Homo sapiens) (UniProt P04062); experiment: Glucocerebrosidase-p2 (AID 348; in the data active = potency below about 10 µM; note: potency is the fitted concentration of half-maximal effect); conditions: purified GBA, blue fluorogenic substrate, 40 min
# Chain of Lysosomal acid glucosylceramidase (Homo sapiens) (P04062 whole entry, looked up): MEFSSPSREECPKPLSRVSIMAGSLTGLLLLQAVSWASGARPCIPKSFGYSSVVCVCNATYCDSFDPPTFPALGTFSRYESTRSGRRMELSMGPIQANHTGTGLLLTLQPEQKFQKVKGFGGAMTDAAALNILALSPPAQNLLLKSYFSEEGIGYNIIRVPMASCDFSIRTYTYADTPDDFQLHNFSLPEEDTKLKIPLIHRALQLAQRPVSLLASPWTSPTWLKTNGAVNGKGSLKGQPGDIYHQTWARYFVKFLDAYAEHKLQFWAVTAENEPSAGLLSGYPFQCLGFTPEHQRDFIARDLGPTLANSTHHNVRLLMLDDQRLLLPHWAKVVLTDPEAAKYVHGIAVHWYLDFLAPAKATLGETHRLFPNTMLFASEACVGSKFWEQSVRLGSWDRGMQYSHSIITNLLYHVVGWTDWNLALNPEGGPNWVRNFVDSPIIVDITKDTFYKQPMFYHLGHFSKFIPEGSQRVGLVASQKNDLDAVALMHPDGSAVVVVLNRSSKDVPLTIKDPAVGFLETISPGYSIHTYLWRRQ
# Method in brief: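 Normal human glucocerebrosidase (0.2 nM) with blue fluorogenic substrate (80 uM final) in citrate/phosphate pH 5.9 with 10mM sodium taurocholate, 0.01% tween-20; 40 min RT, NaOH/glycine stop; fluorescence Ex 365/Em 440; AC50 from a titration from 0.6 nM upwards.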
# [7] = biological target: Cytochrome P450 1A2 (Homo sapiens) (UniProt P05177); experiment: p450-cyp1a2 (AID 410; calls by dose curve; note: potency is the fitted concentration of half-maximal effect)
# Chain of Cytochrome P450 1A2 (Homo sapiens) (P05177 whole entry, looked up): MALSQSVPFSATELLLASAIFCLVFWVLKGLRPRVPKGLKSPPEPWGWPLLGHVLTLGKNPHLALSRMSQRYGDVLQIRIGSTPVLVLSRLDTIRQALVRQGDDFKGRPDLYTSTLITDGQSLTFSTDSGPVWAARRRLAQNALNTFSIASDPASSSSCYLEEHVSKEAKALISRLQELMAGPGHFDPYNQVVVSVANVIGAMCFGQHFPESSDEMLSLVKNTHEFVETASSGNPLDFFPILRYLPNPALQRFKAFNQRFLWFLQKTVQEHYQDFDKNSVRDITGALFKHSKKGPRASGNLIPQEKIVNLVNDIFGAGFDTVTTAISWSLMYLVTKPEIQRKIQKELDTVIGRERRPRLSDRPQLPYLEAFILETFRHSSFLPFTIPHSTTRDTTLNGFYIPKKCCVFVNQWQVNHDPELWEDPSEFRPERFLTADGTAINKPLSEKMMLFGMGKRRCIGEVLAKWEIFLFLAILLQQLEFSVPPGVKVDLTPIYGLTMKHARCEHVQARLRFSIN
# Method in brief: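 Read-out is luminescence from luciferin produced by CYP1A2 demethylation of Luciferin-ME (100uM, at Km). Detection reagent stopped the 60 min NADPH-dependent reaction; signals were normalized to 57 uM furafylline.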
# [8] = biological target: Glucocorticoid receptor (Homo sapiens) (UniProt P04150); experiment: GR-GFP Redistribution (AID 450;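 active = compounds whose dose series gives a full or clear partial fitted curve of increased nuclear translocation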; note: potency is the fitted concentration of half-maximal effect); conditions: U2OS GR-GFP nuclear translocation, laser cytometry, 2 h
# Chain of Glucocorticoid receptor (Homo sapiens) (P04150 whole entry, looked up, the tested form may be a part): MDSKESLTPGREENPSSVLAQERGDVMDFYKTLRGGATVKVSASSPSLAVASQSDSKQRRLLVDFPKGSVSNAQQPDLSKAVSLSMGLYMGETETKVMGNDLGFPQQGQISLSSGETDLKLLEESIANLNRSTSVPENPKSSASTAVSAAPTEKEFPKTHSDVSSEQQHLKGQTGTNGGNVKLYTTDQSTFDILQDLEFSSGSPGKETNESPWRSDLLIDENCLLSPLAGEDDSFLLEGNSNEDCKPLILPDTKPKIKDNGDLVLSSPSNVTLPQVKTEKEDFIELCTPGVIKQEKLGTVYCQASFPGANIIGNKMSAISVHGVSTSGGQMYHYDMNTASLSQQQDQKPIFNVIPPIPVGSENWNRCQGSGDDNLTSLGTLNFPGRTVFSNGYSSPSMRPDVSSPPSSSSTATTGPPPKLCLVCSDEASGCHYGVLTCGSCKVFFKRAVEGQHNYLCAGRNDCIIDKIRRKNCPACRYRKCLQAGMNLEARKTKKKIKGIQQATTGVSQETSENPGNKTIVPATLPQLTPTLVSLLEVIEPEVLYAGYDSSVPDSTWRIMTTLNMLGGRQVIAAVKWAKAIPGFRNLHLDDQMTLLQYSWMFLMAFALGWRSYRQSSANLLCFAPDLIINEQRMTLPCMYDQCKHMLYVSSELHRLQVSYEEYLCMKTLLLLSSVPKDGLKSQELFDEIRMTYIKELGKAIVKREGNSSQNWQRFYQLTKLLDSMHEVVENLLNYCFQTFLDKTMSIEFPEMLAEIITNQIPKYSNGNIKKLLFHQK
# [9] = biological target: Glucocorticoid receptor (Homo sapiens) (UniProt P04150); experiment: GR-EFC Redistribution (AID 451; calls by dose curve; note: potency is the fitted concentration of half-maximal effect); conditions: CHO-K1 GR-EFC translocation, beta-gal luminescence, 2 h
# Method in brief: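 Translocation of GR-ED fusion to nuclear EA restores b-gal, read by luminescence after 1 h room-temperature detection. Engineered CHO-K1 biosensor cells, 1,000/well, exposed 2 h at 37 C to titrations up to 46 uM final.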
# [10] = biological target: Guanine nucleotide-binding protein G(i) subunit alpha-1 (Homo sapiens) (UniProt P63096); experiment: qHTS Assay for Inhibitors of RGS12 GoLoco Motif Activity (Green Fluorophore) (AID 879; active = well fitted curve in the direction sought with a large enough effect;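 note: negative values mean loss of peptide binding seen as reduced polarization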)
# Chain of Guanine nucleotide-binding protein G(i) subunit alpha-1 (Homo sapiens) (P63096 whole entry, looked up): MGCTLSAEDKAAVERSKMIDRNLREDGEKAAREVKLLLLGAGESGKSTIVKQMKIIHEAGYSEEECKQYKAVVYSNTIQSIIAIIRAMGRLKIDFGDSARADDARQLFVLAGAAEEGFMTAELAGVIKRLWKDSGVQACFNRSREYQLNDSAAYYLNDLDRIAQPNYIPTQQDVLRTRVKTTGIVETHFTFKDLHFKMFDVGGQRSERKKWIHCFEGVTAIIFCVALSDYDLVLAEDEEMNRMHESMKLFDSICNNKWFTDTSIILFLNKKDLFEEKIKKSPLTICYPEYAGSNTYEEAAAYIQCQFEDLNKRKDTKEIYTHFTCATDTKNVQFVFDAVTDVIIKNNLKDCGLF
# Method in brief: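 A drop in FITC polarization marked displacement of the FITC-tagged RGS12 GoLoco peptide (10 nM) from Gαi1 (50 nM). Compounds were incubated 10 min at room temperature in Tris pH 7.5 buffer containing 150 mM NaCl, 0.1 mM GDP and 0.05% NP40; unlabeled peptide titration served as control.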
SMILES,outcome [1],outcome [2],outcome [3],outcome [4],outcome [5],Potency [6],"activity change, negative = inhibition [7]",Potency [8],Potency [9],"activity change, negative = inhibition [4]",Potency [7],outcome [10]
C[C@H]1C[C@@H]2[C@@H]([C@@H](O)C[C@@]3(C)[C@H]2CC[C@]3(O)C(=O)CO)[C@@]2(C)C=CC(=O)C=C12,inactive,inactive,inactive,inactive,inactive,,,,,,,
O=C(O)[C@H](Cc1c[nH]c2ccccc12)N1C(=O)c2ccccc2C1=O,inactive,inactive,inactive,,inactive,> 11.4 µM,-8.3% [at 2.29 µM],> 46 µM,> 9.22 µM,-0.545% [at 11.4 µM],,
O=c1c2ccccc2nc2n1CCc1c-2[nH]c2ccccc12,,inactive,inactive,inactive,inactive,,,> 46 µM,> 46 µM,,0.316 µM (active),inactive
CC(C)c1ccc(Cn2ccc3c4c(N)nc(NC5CC5)nc4ccc32)cc1,,,,inactive,,,,> 46 µM,> 46 µM,,1.58 µM (active),
Nc1ccc(S(=O)(=O)Nc2ncccn2)cc1,inactive,inactive,inactive,inactive,inactive,,,,,,inactive,
COC(=O)C[C@](O)(CCCC(C)(C)O)C(=O)O[C@@H]1C(OC)=C[C@]23CCCN2CCc2cc4c(cc2[C@H]13)OCO4,,,,inactive,inactive,,,> 46 µM,> 46 µM,,inactive,
CN(C)CCCN=c1c2ccccc2n(C)c2[nH]c(=O)n(C)c(=O)c12,inactive,,,,inactive,> 11.4 µM,,> 46 µM,> 9.22 µM,0.481% [at 11.4 µM],5.01 µM (active),
